In all, about 57,000 sequences went through this assay and about 4,100 (7.2%) were called active. Rule as the data show it: active = GI50 up to about 1.1 µM and inactive = higher. Only a sample is shown. Entries with a potency or affinity are not part of this list.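 Method: 48-hour compound exposure of cells in 96-well plates, five concentrations, linear interpolation of endpoints. Here, GI50 denotes the concentration required for 50% inhibition of growth.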

In this assay the test system is SK-MEL-5. The assay can be described thus: NCI tumour cell line growth inhibition, 48 h.
“cis-Bis[[(trimethylsilyl)methyl]amino]tetrachloroplatinum(IV), CHEMBL2146191”: the GI50 was determined as 3.48 µM.

“[Bis(aminomethyl)tetramethylenesilane]tetrachloropaltinum(IV), CHEMBL2146189” returned a GI50 of 5.77 µM.

For the substance CISPLATIN, CHEMBL11359, the GI50 came to 2.69 µM.

Consider “[Bis(aminomethyl)tetramethylenesilane]dichloropaltinum(II), CHEMBL2146205”, for which the GI50 was 14.8 µM.

The substance “[Bis(aminomethyl)pentamethylenesilane]dichloropaltinum(II), CHEMBL2146202” yielded a GI50 of 3.3 µM.

For the substance “[Bis(aminomethyl)diethylsilane]tetrachloroplatinum(IV), CHEMBL2146203”, the GI50 came to 73.8 µM.

“[Bis(aminomethyl)ethylmethylsilane]tetrachloroplatinum(IV), CHEMBL2146192”: the GI50 was determined as 1.15 µM.

Take “[Bis(aminomethyl)pentamethylenesilane]tetrachloropaltinum(IV), CHEMBL2146204”: the GI50 was 3.21 µM.

The substance “mu-(1,7-nanodiamine-N,N')bis-(cis-aminedichloroplatimum (II)), CHEMBL2146215” displayed a GI50 of 5.82 µM.

For “[Bis(aminomethyl)dimethylsilane]dichloroplatinum (II), CHEMBL2146201”, the GI50 is 11.2 µM.

“[Bis(aminomethyl)dimethylsilane]tetrachloroplatinum(IV), CHEMBL2146190”: the GI50 turned out to be 3.85 µM.

Source of the values: ChEMBL document CHEMBL1201862, “PubChem BioAssay data set” (2004).
